# Source: the supplement of paper PMC8285479
# Structures can show the parent of a compound that is named as a salt. ± gives the standard deviation of the averaged measurements. In all, about 1,900 compounds were measured (“normalised cell viability (NPI; 0 = phenylarsine oxide control, 1 = DMSO control)”: median about 1, lowest 2% from about 0.039 on). The full list was thinned out, with the lowest values kept by preference.
# Tested on: NCI-H1944
# Assay: normalised cell viability (NPI; 0 = phenylarsine oxide control, 1 = DMSO control) (fraction of DMSO control); NCI-H1944 is a non-small cell lung cancer line; higher = more viable cells (less compound toxicity)
# Settings: 6 days
# [1] = glucocorticoid arm: hydrocortisone 2.75 uM co-treatment, compound 1 µM
# [2] = glucocorticoid arm: hydrocortisone 2.75 uM co-treatment, compound 5 µM
# [3] = glucocorticoid arm: hydrocortisone 2.75 uM pre-treated 2 days and continued, compound 1 µM
# [4] = glucocorticoid arm: hydrocortisone 2.75 uM pre-treated 2 days and continued, compound 5 µM
# [5] = glucocorticoid arm: vehicle, compound 1 µM
# [6] = glucocorticoid arm: vehicle, compound 5 µM
# 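Note: CTB read-out in 384-well plates, triplicate wells, NPI normalised per plate against 1 µM phenylarsine oxide (0) and 0.1% DMSO (1) controls.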
compound,measurement,setting,value
CC(C)NCC(O)c1ccc(O)c(O)c1 (racemic) [(±)-Isoproterenol hydrochloride],normalised cell viability,[1],1.01 ± 0.011
same,normalised cell viability,[2],1.03 ± 0.042
same,normalised cell viability,[3],1.01
same,normalised cell viability,[4],1.04 ± 0.064
same,normalised cell viability,[5],0.99967 ± 0.00058
same,normalised cell viability,[6],1.02 ± 0.021
N[C@@H](CCCC(=O)O)C(=O)O [L-2-aminoadipic acid],normalised cell viability,[1],0.9947 ± 0.0055
same,normalised cell viability,[2],0.991 ± 0.015
same,normalised cell viability,[3],0.997 ± 0.013
same,normalised cell viability,[4],0.97 ± 0.018
same,normalised cell viability,[5],0.979 ± 0.014
same,normalised cell viability,[6],0.9823 ± 0.0067
O=C(NC1CCNCC1)c1n[nH]cc1NC(=O)c1c(Cl)cccc1Cl,normalised cell viability,[1],0.225 ± 0.03
same,normalised cell viability,[2],0.0298 ± 0.0013
same,normalised cell viability,[3],0.349 ± 0.039
same,normalised cell viability,[4],0.149 ± 0.015
same,normalised cell viability,[5],0.0396 ± 0.029
same,normalised cell viability,[6],0.0072 ± 0.00086
NC(=O)Nc1cc(-c2cccc(F)c2)sc1C(=O)N[C@H]1CCCNC1,normalised cell viability,[1],0.65 ± 0.013
same,normalised cell viability,[2],0.45 ± 0.024
same,normalised cell viability,[3],0.93 ± 0.021
same,normalised cell viability,[4],0.7733 ± 0.0071
same,normalised cell viability,[5],0.338 ± 0.012
same,normalised cell viability,[6],0.158 ± 0.015
CN1CCCN(C(=O)c2cccc(-c3ccc(/C=C4/C(=O)Nc5ccc(Cl)cc54)o3)c2)CC1,normalised cell viability,[1],0.717 ± 0.032
same,normalised cell viability,[2],0.214 ± 0.24
same,normalised cell viability,[3],0.937 ± 0.021
same,normalised cell viability,[4],0.887 ± 0.059
same,normalised cell viability,[5],0.282 ± 0.017
same,normalised cell viability,[6],0.00113 ± 0.00047
Cc1[nH]c(/C=C2\C(=O)Nc3ccc(S(=O)(=O)N(C)c4cccc(Cl)c4)cc32)c(C)c1C(=O)N1CCN(C)CC1,normalised cell viability,[1],0.9913 ± 0.0072
same,normalised cell viability,[2],0.986 ± 0.012
same,normalised cell viability,[3],1.003 ± 0.0058
same,normalised cell viability,[4],0.989 ± 0.014
same,normalised cell viability,[5],0.969 ± 0.01
same,normalised cell viability,[6],0.849 ± 0.036
CN1CCN(C(=O)c2cc3cc(Cl)ccc3[nH]2)CC1,normalised cell viability,[1],1.027 ± 0.0058
same,normalised cell viability,[2],1.023 ± 0.0058
same,normalised cell viability,[3],1.013 ± 0.0058
same,normalised cell viability,[4],1.03 ± 0.021
same,normalised cell viability,[5],1.007 ± 0.0058
same,normalised cell viability,[6],1.01 ± 0.01
NC1(Cc2ccc(Cl)cc2)CCN(c2ncnc3[nH]ccc23)CC1,normalised cell viability,[1],0.901 ± 0.034
same,normalised cell viability,[2],0.602 ± 0.08
same,normalised cell viability,[3],0.934 ± 0.014
same,normalised cell viability,[4],0.68 ± 0.045
same,normalised cell viability,[5],0.9813 ± 0.0087
same,normalised cell viability,[6],0.827 ± 0.068
CC1(C)CCC(NC(=O)[C@@H](N)CCC(=O)O)CC1,normalised cell viability,[1],0.979 ± 0.013
same,normalised cell viability,[2],0.975 ± 0.016
same,normalised cell viability,[3],0.999 ± 0.011
same,normalised cell viability,[4],0.982 ± 0.046
same,normalised cell viability,[5],0.9703 ± 0.0085
same,normalised cell viability,[6],0.985 ± 0.012
CC(C)(C(=O)O)c1ccc(C(O)CCCN2CCC(C(O)(c3ccccc3)c3ccccc3)CC2)cc1 (configuration not stated) [Fexofenadine hydrochloride],normalised cell viability,[1],1.006 ± 0.0069
same,normalised cell viability,[2],1 ± 0.013
same,normalised cell viability,[3],0.997 ± 0.013
same,normalised cell viability,[4],0.99 ± 0.01
same,normalised cell viability,[5],1.003 ± 0.0058
same,normalised cell viability,[6],0.9967 ± 0.0035
CC(C)(C)c1ccc(C(O)CCCN2CCC(C(O)(c3ccccc3)c3ccccc3)CC2)cc1 (configuration not stated) [Terfenadine],normalised cell viability,[1],0.997 ± 0.0027
same,normalised cell viability,[2],0.9833 ± 0.0051
same,normalised cell viability,[3],1.03 ± 0.017
same,normalised cell viability,[4],1.03 ± 0.017
same,normalised cell viability,[5],0.9927 ± 0.006
same,normalised cell viability,[6],0.0387 ± 0.043
CC(C)(C(=O)O)c1ccc(C(O)CCCN2CCC(C(O)(c3ccccc3)c3ccccc3)CC2)cc1 (configuration not stated) [Fexofenadine HCl],normalised cell viability,[1],1.03 ± 0.01
same,normalised cell viability,[2],1.02 ± 0.021
same,normalised cell viability,[3],1.037 ± 0.0058
same,normalised cell viability,[4],1.05 ± 0.011
same,normalised cell viability,[5],0.999 ± 0.011
same,normalised cell viability,[6],0.998 ± 0.01
OC(CCN1CCCCC1)(c1ccccc1)C1CCCCC1 (racemic) [DL-Trihexyphenidyl hydrochloride],normalised cell viability,[1],0.99967 ± 0.00058
same,normalised cell viability,[2],0.998 ± 0.013
same,normalised cell viability,[3],1.03 ± 0.021
same,normalised cell viability,[4],1.02 ± 0.011
same,normalised cell viability,[5],0.995 ± 0.007
same,normalised cell viability,[6],1.001 ± 0.0085
COc1ccc2c3n(c(=NC(=O)c4cccnc4)nc2c1OC)CCN3,normalised cell viability,[1],0.911 ± 0.004
same,normalised cell viability,[2],0.628 ± 0.018
same,normalised cell viability,[3],0.901 ± 0.012
same,normalised cell viability,[4],0.663 ± 0.033
same,normalised cell viability,[5],0.9907 ± 0.0049
same,normalised cell viability,[6],0.85 ± 0.029
O=C(Nc1cccc(Nc2ncc(Br)c(NCCc3cnc[nH]3)n2)c1)N1CCCC1,normalised cell viability,[1],0.955 ± 0.015
same,normalised cell viability,[2],0.805 ± 0.016
same,normalised cell viability,[3],0.939 ± 0.0062
same,normalised cell viability,[4],0.859 ± 0.02
same,normalised cell viability,[5],0.917 ± 0.0095
same,normalised cell viability,[6],0.635 ± 0.029
"CCCn1c(=O)c2[nH]c(-c3ccc(S(=O)(=O)O)cc3)nc2n(CCC)c1=O [1,3-Dipropyl-8-p-sulfophenylxanthine]",normalised cell viability,[1],0.9873 ± 0.0049
same,normalised cell viability,[2],0.99 ± 0.01
same,normalised cell viability,[3],0.994 ± 0.01
same,normalised cell viability,[4],0.986 ± 0.034
same,normalised cell viability,[5],0.996 ± 0.016
same,normalised cell viability,[6],0.996 ± 0.0061
Cc1cc(N)c2ccccc2[n+]1CCCCCCCCCC[n+]1c(C)cc(N)c2ccccc21 [Dequalinium chloride hydrate],normalised cell viability,[1],0.888 ± 0.026
same,normalised cell viability,[2],0.0383 ± 0.0062
same,normalised cell viability,[3],0.963 ± 0.016
same,normalised cell viability,[4],0.0385 ± 0.0016
same,normalised cell viability,[5],0.991 ± 0.013
same,normalised cell viability,[6],0.00579 ± 0.0022
OC[C@H]1O[C@@H](n2cnc3c2N=CNC[C@H]3O)C[C@@H]1O [Pentostatin],normalised cell viability,[1],1.02 ± 0.011
same,normalised cell viability,[2],1.01 ± 0.022
same,normalised cell viability,[3],1.03 ± 0.011
same,normalised cell viability,[4],1.04 ± 0.01
same,normalised cell viability,[5],1.013 ± 0.0058
same,normalised cell viability,[6],1.01 ± 0.011
N[C@@H](Cc1ccc(O)c(I)c1)C(=O)O [3-Iodo-L-tyrosine],normalised cell viability,[1],0.982 ± 0.01
same,normalised cell viability,[2],0.973 ± 0.035
same,normalised cell viability,[3],0.991 ± 0.006
same,normalised cell viability,[4],0.996 ± 0.066
same,normalised cell viability,[5],0.999 ± 0.011
same,normalised cell viability,[6],0.998 ± 0.01
N[C@H](CO)C(=O)O [D-Serine],normalised cell viability,[1],1.013 ± 0.0058
same,normalised cell viability,[2],1.04 ± 0.06
same,normalised cell viability,[3],0.896 ± 0.27
same,normalised cell viability,[4],1.02 ± 0.01
same,normalised cell viability,[5],1.02
same,normalised cell viability,[6],1.017 ± 0.0058
CN1CCc2cc(O)c(O)cc2C(c2ccccc2)C1 (configuration not stated),normalised cell viability,[1],1 ± 0.0087
same,normalised cell viability,[2],1.02 ± 0.022
same,normalised cell viability,[3],0.876 ± 0.23
same,normalised cell viability,[4],1.01 ± 0.02
same,normalised cell viability,[5],1.02
same,normalised cell viability,[6],1.023 ± 0.0058
COc1ncc(-c2ccc3nccc(-c4ccnnc4)c3c2)cc1NS(=O)(=O)c1ccc(F)cc1F,normalised cell viability,[1],0.264 ± 0.0058
same,normalised cell viability,[2],0.231 ± 0.027
same,normalised cell viability,[3],0.365 ± 0.025
same,normalised cell viability,[4],0.249 ± 0.02
same,normalised cell viability,[5],0.0495 ± 0.0081
same,normalised cell viability,[6],0.0214 ± 0.0013
COc1cc2nccc(Oc3ccc(NC(=O)Nc4ccc(F)cc4F)c(F)c3)c2cc1OC,normalised cell viability,[1],1.05 ± 0.011
same,normalised cell viability,[2],1.06 ± 0.01
same,normalised cell viability,[3],1.037 ± 0.0058
same,normalised cell viability,[4],1.04 ± 0.021
same,normalised cell viability,[5],1.003 ± 0.0063
same,normalised cell viability,[6],1.013 ± 0.0058
CCCS(=O)(=O)Nc1ccc(F)c(C(=O)c2c[nH]c3ncc(-c4ccc(Cl)cc4)cc23)c1F [Vemurafenib (PLX4032)],normalised cell viability,[1],1.05 ± 0.011
same,normalised cell viability,[2],0.997 ± 0.029
same,normalised cell viability,[3],1.03
same,normalised cell viability,[4],1.01 ± 0.026
same,normalised cell viability,[5],1.017 ± 0.0058
same,normalised cell viability,[6],1.007 ± 0.0058
CCCS(=O)(=O)Nc1ccc(F)c(C(=O)c2c[nH]c3ncc(-c4ccc(Cl)cc4)cc23)c1F [vemurafenib],normalised cell viability,[1],1.04 ± 0.011
same,normalised cell viability,[2],1.14 ± 0.02
same,normalised cell viability,[3],1.03 ± 0.01
same,normalised cell viability,[4],1.08 ± 0.01
same,normalised cell viability,[5],1.01 ± 0.01
same,normalised cell viability,[6],1.037 ± 0.0058
"Nc1ncnc2c1ncn2[C@@H]1O[C@@H]2COP(=O)(O)O[C@H]2[C@H]1O [Adenosine 3',5'-cyclic monophosphate]",normalised cell viability,[1],0.986 ± 0.014
same,normalised cell viability,[2],0.9813 ± 0.007
same,normalised cell viability,[3],0.998 ± 0.011
same,normalised cell viability,[4],0.965 ± 0.019
same,normalised cell viability,[5],0.991 ± 0.016
same,normalised cell viability,[6],0.9797 ± 0.0074
NCc1c[nH]c(=S)n1[C@H]1CCc2c(F)cc(F)cc2C1 [Nepicastat (SYN-117) HCl],normalised cell viability,[1],0.9937 ± 0.006
same,normalised cell viability,[2],1
same,normalised cell viability,[3],1.01 ± 0.022
same,normalised cell viability,[4],0.98 ± 0.017
same,normalised cell viability,[5],0.9937 ± 0.0085
same,normalised cell viability,[6],0.9913 ± 0.0051
C=CC(=O)Nc1cc(Nc2nccc(-c3cn(C)c4ccccc34)n2)c(OC)cc1N(C)CCN(C)C,normalised cell viability,[1],0.891 ± 0.003
same,normalised cell viability,[2],0.842 ± 0.022
same,normalised cell viability,[3],0.944 ± 0.015
same,normalised cell viability,[4],0.916 ± 0.034
same,normalised cell viability,[5],0.789 ± 0.028
same,normalised cell viability,[6],0.762 ± 0.045
CC[C@@H]1SC2(CCN(C)CC2)NC1=O,normalised cell viability,[1],1.02
same,normalised cell viability,[2],1.01 ± 0.011
same,normalised cell viability,[3],1.03 ± 0.029
same,normalised cell viability,[4],1.02 ± 0.011
same,normalised cell viability,[5],1.013 ± 0.0058
same,normalised cell viability,[6],1.01 ± 0.012
CC(C)[C@H](NC(=O)OCc1ccccc1)C(=O)N[C@H](C=O)Cc1ccccc1,normalised cell viability,[1],0.989 ± 0.011
same,normalised cell viability,[2],0.987 ± 0.041
same,normalised cell viability,[3],0.997 ± 0.0052
same,normalised cell viability,[4],1.03 ± 0.085
same,normalised cell viability,[5],1 ± 0.0087
same,normalised cell viability,[6],1 ± 0.013
Cc1ccc(S(=O)(=O)N[C@@H](Cc2ccccc2)C(=O)CCl)cc1 [N-p-Tosyl-L-phenylalanine chloromethyl ketone],normalised cell viability,[1],0.9977 ± 0.0032
same,normalised cell viability,[2],1.01 ± 0.028
same,normalised cell viability,[3],0.868 ± 0.25
same,normalised cell viability,[4],1.02 ± 0.015
same,normalised cell viability,[5],1.007 ± 0.0058
same,normalised cell viability,[6],0.691 ± 0.057
O=C(N[C@@H](Cc1ccccc1)C(=O)CCl)OCc1ccccc1 [Z-L-Phe chloromethyl ketone],normalised cell viability,[1],1.03 ± 0.01
same,normalised cell viability,[2],0.028 ± 0.0044
same,normalised cell viability,[3],1.02 ± 0.016
same,normalised cell viability,[4],1.075 ± 0.0071
same,normalised cell viability,[5],1.03 ± 0.01
same,normalised cell viability,[6],0.149 ± 0.086
